In PubChem BioAssay AID1259421 (Broad Institute, 2018):
Several values for one entry are separate records, joined by “and”; a condition that tells them apart may be missing. Equal entries are not always repeated. Hit rate of the full screen: of about 6,400 compounds, about 610 (9.5%) were called active. No stated cut-off is given here; in the data, active means activity change below about -70%; inconclusive means no clear call, values can overlap the other calls; inactive means above that. For the sample, actives were picked, then their nearest neighbours and some compounds at random. More than one record can exist for a structure, and the calls need not agree.

experiment: T. gondii ME49Luc in HeLa cells, luciferase assay, 72 h, no IFN-y (AID 1259421); conditions: stronger effect = lower value, concentration not given here

| SMILES | activity change, negative = inhibition |
| --- | --- |
| CC(C)N(C[C@H]1O[C@@H](n2cnc3c(N)ncnc32)[C@H](O)[C@@H]1O)C1CC(CCc2nc3ccc(C(C)(C)C)cc3[nH]2)C1 (stereo not given in full) | 8.46% (inactive) and -64.1% (inactive) |
| N=[N+]=CC(=O)CC[C@H](N)C(=O)O | 0.432% (inactive) |
| CN1CCc2cc3c(cc2C(=O)Cc2ccc4c(c2C1)OCO4)OCO3 | 7.67% (inactive) |
| CC(=O)OCC(=O)[C@@]1(O)CCC2C3CCC4=CC(=O)CC[C@]4(C)C3=CC[C@@]21C (stereo not given in full) | -0.754% (inactive) |
| CC1=NN(c2ccc(C(=O)O)cc2)C(=O)/C1=C\c1ccc(-c2cc(C)c(C)cc2[N+](=O)[O-])o1 | 27.1% (inactive) |
| COc1cc(NC(=O)Nc2cccc(CNC(=O)O[C@H]3CCOC3)c2)ccc1-c1cnco1 | -79.3% (active) |
| CCCCCCCCCCCC[C@H](C(=O)O)[C@@H](C)C(=O)O | 2.19% (inactive) |
| O=C(CO)C(O)C(O)C(O)CO (stereo not given) | 2.77% (inactive) |
| Nc1nccc2c1ncn2[C@@H]1C=C(CO)[C@@H](O)[C@H]1O | -74.6% (active) and -68.5% (inactive) |
| CN1CCN(C(=O)c2nc3ccc(Cl)cc3[nH]2)CC1 | 1.51% (inactive) and 15.6% (inactive) |
| CC(C)(c1ccc(O)cc1)c1ccc(O)cc1 | 6.99% (inactive) |
| O=C(O)Cc1csc(-c2ccc(Cl)cc2)n1 | 15.8% (inactive) |
| C=C1/C(=C\C=C2/CCC[C@]3(C)[C@@H]([C@H](C)CCCC(O)(C(F)(F)F)C(F)(F)F)CC[C@@H]23)C[C@@H](O)C[C@@H]1O | 7.67% (inactive) |
| COc1cc(O)c2c(=O)c(OC)c(-c3ccc(OC)c(OC)c3)oc2c1 | 3.09% (inactive) |
| CC1(O)C(O)C(CO)OC1n1cnc2c(NC3CCCC3)nc(Cl)nc21 (stereo not given) | 13.4% (inactive) |
| C[C@]12CCC3c4ccc(OC(=O)c5ccccc5)cc4CCC3C1CC[C@@H]2O (stereo not given in full) | -85.4% (active) |
| CC(=O)OC1CCC2C3CCc4cc(O)ccc4C3CCC12C (stereo not given) | 1.9% (inactive) |
| CC(C)(C)[C@@]1(O)CCN2C[C@@H]3c4ccccc4CCc4cccc(c43)[C@H]2C1 | 13.9% (inactive) |
| O=C(O)c1cc(N(Cc2ccccc2O)Cc2ccccc2O)ccc1O | 2.11% (inactive) |
| CNCCCCOc1ccccc1Cc1ccccc1 | 17.6% (inactive) and 22% (inactive) |
| CCOc1cc2ncc(C#N)c(Nc3ccc(F)c(Cl)c3)c2cc1NC(=O)/C=C/CN(C)C | -84.3% (active) |
| C=C[C@]1(C)C[C@@H](OC(=O)CSC(C)(C)CNC(=O)[C@H](N)C(C)C)[C@@]2(C)[C@H](C)CC[C@]3(CCC(=O)[C@H]32)[C@@H](C)[C@@H]1O | -20.2% (inactive) |
| Cc1cc(C)c(N(Cc2ccccc2)S(=O)(=O)c2ccc(OCCNC(=O)c3cc4ccccc4o3)cc2)c(C(=O)NO)c1 | -49.7% (inactive) |
| O=C(c1ccc(Nc2nccc(-c3cc4ccccc4s3)n2)cc1)N1CCC(N2CCCC2)CC1 | -80.6% (active) and -80.3% (active) |

| SMILES | activity change, negative = inhibition |
| --- | --- |
| CN=C(NC#N)Nc1ccc(C2=NNC(=O)CC2C)cc1 (stereo not given) | 27% (inactive) and 4.42% (inactive) |
| CC(=O)[C@H]1CCC2C3CCC4=CC(=O)CC[C@]4(C)C3[C@H](OC(=O)CCC(=O)O)C[C@@]21C (stereo not given in full) | -2.62% (inactive) |
| CCC(=O)OCC(=O)[C@@]1(OC(=O)CC)[C@@H](C)CC2C3CCC4=CC(=O)C=C[C@]4(C)C3(F)[C@@H](O)C[C@@]21C (stereo not given in full) | -0.442% (inactive) |
| CSc1ccc2c(c1)N(CCC1CCCCN1C)c1ccccc1S2 (stereo not given) | 31.1% (inactive) and -16.1% (inactive) |
| C=CC(=O)Nc1cccc(Oc2nc(Nc3ccc(N4CCN(C)CC4)cc3OC)ncc2Cl)c1 | -35.2% (inactive) |
| CCNC(=O)Nc1ccc(-c2nc3c(c(N4CCOC[C@@H]4C)n2)CCN(C2COC2)C3)cc1 | -37.1% (inactive) |
| CC(=O)N[C@@H](CSC/C=C(\C)CC/C=C(\C)CCC=C(C)C)C(=O)O | 7.49% (inactive) |
| CC[C@H](C)[C@H]1O[C@]2(CC[C@@H]1C)C[C@@H]1C[C@@H](C/C=C(\C)[C@@H](O[C@H]3C[C@H](OC)[C@@H](O[C@H]4C[C@H](OC)[C@@H](O)[C@H](C)O4)[C@H](C)O3)[C@@H](C)/C=C/C=C3\CO[C@@H]4[C@H](O)C(C)=C[C@@H](C(=O)O1)[C@]34O)O2 | -65% (inactive) and -79.5% (active) |
| CN1C[C@@H]2c3ccccc3Oc3ccc(Cl)cc3[C@H]2C1 | 14.2% (inactive) |
| CC(=O)[C@]1(O)Cc2c(O)c3c(c(O)c2[C@@H](O[C@H]2C[C@H](N)[C@H](O)[C@H](C)O2)C1)C(=O)c1ccccc1C3=O | -72.5% (active) and -66% (inactive) and -71.5% (active) |
| CCCC[P+](CCCC)(CCCC)Cc1ccc(NC(=O)[C@H](Cc2ccc3ccccc3c2)NC(=NC2CCCCC2)NC2CCCCC2)cc1 | 27% (inactive) |
| CC(=O)N(O)[C@@H]1c2cc(C#N)ccc2OC(C)(C)[C@H]1O | -86% (active) and 7.72% (inactive) |
| CC(C)(C)c1nc(-c2cccc(NS(=O)(=O)c3c(F)cccc3F)c2F)c(-c2ccnc(N)n2)s1 | -88.1% (active) |
| CN[C@@H]1C[C@H]2O[C@@](C)([C@@H]1OC)n1c3ccccc3c3c4c(c5c6ccccc6n2c5c31)C(=O)N[C@H]4O | -88.9% (active) |
| COc1cccc2c1C(=O)c1c(O)c3c(c(O)c1C2=O)C[C@@](O)(C(C)=O)C[C@@H]3OC1CC(N)C(O)C(C)O1 (stereo not given in full) | -89.8% (active) |
| COc1ccc(-c2coc3cc(O)ccc3c2=O)c(O)c1O | 2.93% (inactive) |
| N[C@H](Cc1cnc[nH]1)C(=O)O | 2.37% (inactive) |
| COC(=O)C1=C(C)NC(C)=C([N+](=O)[O-])[C@@H]1c1ccccc1C(F)(F)F | 1.1% (inactive) |
| CCCCc1oc2ccccc2c1C(=O)c1cc(I)c(OCCN(CC)CC)c(I)c1 | -58.9% (inactive) |
| COC(=O)N1CCN(Cc2cccc(NC(=O)Nc3ccc(C)nc3)c2F)CC1 | 9.25% (inactive) |
| C[C@H](/C=C/[C@H](C)C(C)(C)O)[C@H]1CC[C@H]2/C(=C/C=C3C[C@@H](O)C[C@H](O)C3)CCC[C@]12C | 20.9% (inactive) |
| Cc1[nH]c(C)c(Cl)c(=O)c1Cl | -1.17% (inactive) and -3.71% (inactive) |
| Cc1nc2c([nH]1)CCN(C(=O)c1ccc(NC(=O)c3ccccc3-c3ccccc3)cc1)c1ccccc1-2 | 24.9% (inactive) |
| Fc1ccc(C2CCNCC2COc2ccc3c(c2)OCO3)cc1 (stereo not given) | 28.3% (inactive) |

| SMILES | activity change, negative = inhibition |
| --- | --- |
| Cc1ccc(/C(=C/CN2CCCC2)c2ccccn2)cc1 | -1.47% (inactive) |
| COC(=O)NC(C)CNc1nccc(-c2cn(C(C)C)nc2-c2cc(Cl)cc(NS(C)(=O)=O)c2F)n1 (stereo not given) | -71.5% (active) |
| OC[C@H]1O[C@H](O)C[C@@H](O)[C@@H]1O | -36.7% (inactive) |
| CNC(=O)[C@@H](c1ccccc1)N1CCc2cc(OC)c(OC)cc2[C@@H]1CCc1ccc(C(F)(F)F)cc1 | 7.93% (inactive) |
| CN1CC(C(=O)NC2(C)OC3(O)C4CCCN4C(=O)C(Cc4ccccc4)N3C2=O)CC2c3cccc4[nH]cc(c34)CC21 (stereo not given) | -10.4% (inactive) |
| CCCCCCCCCCCCCCCCCCOC[C@H](COP(=O)(O)OCC[N+](C)(C)C)OC | 5.04% (inactive) |
| CN1CCC(Nc2ncc3ncnc(Nc4ccc(F)c(Cl)c4)c3n2)CC1 | 7.3% (inactive) |
| COc1cc(Br)c(S(=O)(=O)Nc2ccc(Cl)c(O[C@@H]3CCN(C)C3)c2)cc1OC | 5.97% (inactive) |
| NC(=O)CC[C@H](NC(=O)Cc1ccccc1)C(=O)O | 16.1% (inactive) |
| OC[C@@H](O)[C@@H](O[C@@H]1O[C@H](CO)[C@H](O)[C@H](O)[C@H]1O)[C@H](O)[C@@H](O)CO | 24% (inactive) |
| CO[C@@H]1[C@H](O)[C@@H](CO)O[C@H]1n1cnc2c(NC3CCCCC3)ncnc21 | 2.27% (inactive) |
| CCCCC(=O)O[C@H]1CC[C@H]2[C@@H]3CCc4cc(O)ccc4[C@H]3CC[C@]12C | -58.1% (inactive) |
| Cc1ccc2c(=O)c3ccccc3n(CCCN)c2c1C | -91.1% (active) and -77% (active) |
| COc1c(CC(=O)c2cc3c(cc2O)OC(C)(C)C(O)C3)ccc2c1C=CC(C)(C)O2 (stereo not given) | 16.9% (inactive) |
| CC(=O)C1(O)Cc2c(O)c3c(c(O)c2C(OC2CC(N)C(O)C(C)O2)C1)C(=O)c1c(O)cccc1C3=O (stereo not given) | -82.5% (active) |
| O=C(CCCc1ccc(-c2ccccc2F)cc1)Nc1ccc(O)cc1 | -67.6% (inactive) and -60.5% (inactive) |
| NC(N)=NC(=O)c1cnccn1 | 11.4% (inactive) |
| CNC(=O)c1cccc2cc(Oc3ccnc4cc(OCC5(N)CC5)c(OC)cc34)ccc12 | -25% (inactive) |
| CCC(=O)O[C@@H](OP(=O)(CCCCc1ccccc1)CC(=O)N1C[C@H](C2CCCCC2)C[C@H]1C(=O)O)C(C)C (stereo not given in full) | 11.7% (inactive) |
| Cc1c(I)c(=O)n(-c2ccccc2)n1C | 9.68% (inactive) |
| Cc1ccnc(NC(=O)C(C)c2cccc(C(=O)c3ccccc3)c2)c1 (stereo not given) | 48.4% (inactive) |
| CC(C)(C)c1cc(/C=C(\C#N)C(N)=S)cc(C(C)(C)C)c1O | -82.2% (active) and -86% (active) |
